# Assay outcomes deposited in PubChem BioAssay by several laboratories.
# CendR NRP1 mod – modulators of CendR peptide binding to human neuropilin-1 | O14786 | FAM-RPARPAR peptide binding to NRP-1, fluorescence polarization | inhibition, % at 25 µM | actives 0.85% (n = 360,000);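 active means inhibition or corrected inhibition above about 18%, plus a signal ratio from 0.5 to 1.5, limit read from the data, passing the limit was not always enough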
# KLK7 zymogen act – proKLK7 (human) activation, primary screen. P49862. purified proKLK7, EDANS-DABCYL substrate fluorescence; 100% is mature enzyme control, 0% vehicle. activation, % at 7 µM. actives 0.9% (n = 370,000). AID 652039;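 active means activation above the mean of all tested compounds plus 3 SD, computed per campaign excluding outliers beyond control limits, cut at about 13% in these data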
# ADAM10 inh – ADAM10 inhibition, QFRET primary screen | AID 720582 | actives 0.62% (n = 370,000) | inhibition, % at 7 µM | recombinant ADAM10, EDANS/DABCYL FRET peptide cleavage, 3 h | O14672;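 active means inhibition above a per-campaign cutoff equal to the mean of compounds falling between control-based bounds plus 3 SD, cut at about 20% in these data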;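 further: 0% = DMSO wells while the 100% control is not disclosed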
# Target sequence (O14672 214-748 limits assumed): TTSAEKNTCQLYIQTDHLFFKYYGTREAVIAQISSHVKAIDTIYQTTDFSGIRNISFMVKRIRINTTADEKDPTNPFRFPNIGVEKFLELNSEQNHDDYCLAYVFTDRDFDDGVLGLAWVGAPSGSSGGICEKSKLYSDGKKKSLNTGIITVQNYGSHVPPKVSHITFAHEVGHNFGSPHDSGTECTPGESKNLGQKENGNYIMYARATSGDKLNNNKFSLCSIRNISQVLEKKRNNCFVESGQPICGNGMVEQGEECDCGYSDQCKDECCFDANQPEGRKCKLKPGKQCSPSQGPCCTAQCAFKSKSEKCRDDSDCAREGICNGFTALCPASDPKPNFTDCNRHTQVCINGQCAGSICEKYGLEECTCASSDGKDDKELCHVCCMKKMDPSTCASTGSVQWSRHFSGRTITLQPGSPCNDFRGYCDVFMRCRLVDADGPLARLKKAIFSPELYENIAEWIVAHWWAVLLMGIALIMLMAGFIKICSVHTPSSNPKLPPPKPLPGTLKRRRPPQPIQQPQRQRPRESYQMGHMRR
# sPLA2-III inh – Inhibits HGIII-sPLA2 liposome hydrolysis, primary screen; QFRET BODIPY PC-A2 liposome hydrolysis, fluorescence; inhibition, % at 12.2 µM; actives 0.56% (n = 370,000); AID 743126;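 active means inhibition above mean plus 3 SD of compounds lying within the high and low control bounds, cut at about 19% in these data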;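 further: 0% = median of test compound wells and 100% = no enzyme DMSO wells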
# ADAM17 inh – inhibitors of human ADAM17; P78536; recombinant ADAM17, EDANS/DABCYL FRET peptide cleavage; inhibition, % at 6.95 µM; actives 0.83% (n = 370,000); AID 720648;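 active means inhibition above the mean of compounds lying between control limits plus 3 SD, set per campaign, cut at about 8.5% in these data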;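 further: 0% = DMSO-only wells as the low control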
# ADAM10 ctr – ADAM10 inhibition, counter-screen for ADAM17 exosite hits. shares compounds with ADAM17 inh. recombinant ADAM10, EDANS/DABCYL FRET peptide cleavage, 3 h. inhibition, % at 6.95 µM. actives 47% (n = 2,900);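 active means mean inhibition over the triplicate runs exceeds the activity threshold set in the earlier primary screen, cut at about 20% in these data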;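 further: 0% = DMSO wells and 100% = marimastat wells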
# ADAM17 confirm – human ADAM17 inhibition, confirmation | shares compounds with ADAM17 inh | recombinant ADAM17, EDANS/DABCYL QFRET peptide cleavage | inhibition, % at 6.95 µM | actives 65% (n = 2,900) | AID 743257;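 active means mean inhibition across replicates above the hit cutoff set in the primary screen, cut at about 8.5% in these data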;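 further: 0% = DMSO wells and 100% = marimastat wells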
# Numbers without * were called inactive; nt = no result shown. Hits are enriched below; roughly 3.4% of the tested compounds scored in any of these assays.
SMILES,CendR NRP1 mod,KLK7 zymogen act,ADAM10 inh,sPLA2-III inh,ADAM17 inh,ADAM10 ctr,ADAM17 confirm
CCCC(=O)Nc1nc2c(C)c(Cl)ccc2s1,-2,1,-3,-3,-2,nt,nt
CC(=O)NC(c1ccc(N(C)C)cc1)c1cc(Cl)c2cccnc2c1O (centres undefined),-8,-1,10,13,6,nt,nt
CCOC(=O)[C@]12CCCC3=C1N(CCC3)C(=O)[C@@H](CC(=O)NCCCN1CCCC1=O)C2,nt,0,2,-1,0,nt,nt
Cc1cc(C)c(S(=O)(=O)N2CCCOC2CNC(=O)C(=O)NCCc2c[nH]c3ccccc23)c(C)c1 (centres undefined),0,-1,16,-112,8.6*,20*,12*
COc1ccc(/C(O)=C2/C(=O)C(=O)N(CC3CCCO3)C2c2cccc(O)c2)cc1 (centres undefined),6,5,4,10,8.8*,7,6
C[C@H]1CCC[C@@H](O)CC(=O)c2c(O)cc(O)cc2CC(=O)O1,nt,0,1,0,-4,nt,nt
CCOc1cccc(-c2nnc(SCC(=O)Nc3ccc4c(c3)OCO4)n2N)c1,nt,0,-6,7,-2,nt,nt
OC(c1ccccc1)(c1ccccc1)C1CCN(CCCOc2ccc(-c3cccnc3)cc2)CC1,nt,0,-1,-26,-2,nt,nt
CCOC(=O)c1c(C)[nH]c(N=Nc2cccc(C)c2)c1C,13,0,14,-25,9.7*,24*,14*
Cc1[nH]c2ccccc2c1/C=C/c1cc[n+](C)cc1,129,1,3,-21,9.4*,5,4
CC(C)C[C@@H]1COc2cccc(N3CCCC3)c2S(=O)(=O)N1C,nt,0,-3,-5,-4,nt,nt
CC1CCN(S(=O)(=O)c2ccc3c(c2)N(CC(=O)NCCCN2C(C)CCCC2C)C(=O)CO3)CC1 (centres undefined),10,0,2,-3,14*,0,8
CSCCC(NS(=O)(=O)c1cccc(C(F)(F)F)c1)C(=O)N(C)CCOc1ccc(Cl)cc1 (centres undefined),4,1,17,-21,11*,41*,21*
COC1=C[C@H](C(=O)NCc2ccccn2)[C@@]2(C)Cc3ccccc3[C@H]2CC1=O,nt,0,-13,6,-2,nt,nt
O=C(NCCN1C(=O)C2C3C=CC(C3)C2C1=O)c1cc(Cl)cc(Cl)c1 (centres undefined),nt,0,2,-1,1,nt,nt
CN(c1ccccc1)S(=O)(=O)c1cccc(NC(=O)COC(=O)C2CCCCC2)c1,9,0,14,-11,8.8*,32*,14*
Nc1nc2c(ncn2[C@@H]2O[C@H](C(=O)N[C@H](Cc3ccccc3)C(=O)NC3CCCCC3)[C@@H](O)[C@H]2O)c(=O)[nH]1,nt,1,-16,7,-6,nt,nt
CC(=O)c1cccc(NC(=O)C(OC(=O)c2cccc(S(=O)(=O)N(C)c3ccccc3)c2)c2ccccc2)c1 (centres undefined),-12,-1,15,-24,9.1*,24*,12*
COc1ccc(CNC2CCC23CCC(C)CC3)cc1 (centres undefined),nt,nt,-9,6,-6,nt,nt
O=C(NC12CC3CC(CC(C3)C1)C2)c1cnccn1,23,3,-2,-3,-1,nt,nt
CN(C)CC(=O)N[C@H]1C[C@@H]2O[C@@H](CO)CC[C@@H]2O[C@@H]1CCc1ccc(-c2ccc(F)cc2)cc1,nt,-1,3,-17,-1,nt,nt
Cc1ccc(NC(=O)COC(=O)c2cccc(OC(F)F)c2)cc1S(=O)(=O)N1CCCCC1,2,1,12,-27,9.1*,45*,25*
COc1ccc(CN(C(=O)c2oc3cc(C)c(C)cc3c2C)C2CCS(=O)(=O)C2)cc1OC (centres undefined),-2,0,6,-7,9.7*,13,9.4*
OC(CNCc1ccccc1)c1ccccc1 (centres undefined),0,-1,1,6,-4,nt,nt
COC(=O)[C@H](C(C)C)N(CCCc1cn(CC2CCCCC2)nn1)S(=O)(=O)c1ccc(F)cc1Br,nt,0,11,-16,11*,26*,14*
SMILES,CendR NRP1 mod,KLK7 zymogen act,ADAM10 inh,sPLA2-III inh,ADAM17 inh,ADAM10 ctr,ADAM17 confirm
COc1cccc(S(=O)(=O)N(C)C[C@@H]2Oc3ncc(Br)cc3C(=O)N([C@H](C)CO)C[C@@H]2C)c1,nt,0,-6,-1,-4,nt,nt
Cc1c(C(=O)NC(=S)Nc2ccc(NC(=O)c3cccs3)cc2)cccc1[N+](=O)[O-],6,0,18,-15,12*,29*,20*
COc1ccc(C(C)(O)c2nc(-c3ccc4ccccc4c3)cs2)cc1 (centres undefined),-3,1,15,-14,8.8*,7,6
COc1ccc(Nc2nc(C)cc(C)c2C#N)cc1,5,0,0,-4,-2,nt,nt
Cc1ccc(NC(=O)CNC(=O)CC23CC4CC(CC(C4)C2)C3)c(O)c1,1,0,1,-60,16*,4,6
O=Cc1c(Sc2ccccc2)nc2ccccn2c1=O,-8,0,5,-2,-1,nt,nt
CN(C)S(=O)(=O)c1cc(NC(=O)COC(=O)Cc2cccc3ccccc23)ccc1Cl,8,0,16,-66,8.8*,27*,17*
COc1ccc(S(=O)(=O)Nc2cc3c4c(oc3c3ccccc23)CCCC4=O)cc1,4,0,9,-44,7,nt,nt
COc1cccc(Oc2ccc(S(=O)(=O)N3CCCC3)cc2[N+](=O)[O-])c1,3,0,18,5,8.7*,13,3
COc1ccc(Cn2ccc3ccc(-c4ccc5ccn(C(=O)C6CCCCC6)c5c4)cc32)cc1,nt,-6,-38,-4,-10,nt,nt
CC1CCCN(S(=O)(=O)c2ccc(NC(=O)Cn3nnc(-c4ccccc4F)n3)cc2)C1 (centres undefined),-2,0,17,-63,10*,16,11*
COC(=O)[C@]12C[C@H](CC(=O)NCc3ccc(C)o3)C(=O)N(Cc3ccccc3)C1=C[C@H](C1CCCC1)O[C@@H]2C,nt,0,9,-14,12*,10,7
CCC1CCC2(CC1)NC(=O)N(CC(=O)c1c(C)[nH]c3ccccc13)C2=O (centres undefined),-10,0,18,-22,8.9*,4,8
CCCNC(=O)N1[C@@H](CO)[C@H](c2ccc(C3=CCCC3)cc2)[C@@H]1CN(CC)S(=O)(=O)c1ccccc1[N+](=O)[O-],nt,0,4,-18,2,nt,nt
Cc1ccc2occ(/C=N/NC(=O)c3ccccc3Br)c(=O)c2c1,-6,2,-12,-8,0,nt,nt
